# PubChem BioAssay (EPA / NIEHS)
# Results filed as inconclusive are left out. Calls of active or inactive are those of the source. The calls were made as follows, unless noted: active = hit-call score of the fitted dose curve at least 0.9, where 1 is the maximum; inconclusive = response in the unintended direction; inactive = score below 0.9.
# Key:
# [1] = CEETOX_H295R_PROG_noMTC: CeeTox H295R High-throughput Steroidogenesis Assay for Progesterone (PROG), maximum tolerated concentration (MTC) filtered results only (AID 2283920; active = hit-call score of the fitted dose curve at least 0.9, where 1 is the maximum; inactive = score below 0.9); settings: actives raise or lower the signal
# Method in brief: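 H295R cells, prestimulated 48 h with 10 uM forskolin, exposed 48 h to chemical in 0.1% DMSO. Medium progesterone quantified by MTBE extraction and HPLC-MS/MS; bidirectional fit versus DMSO, concentrations not MTT-filtered.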
# PGR (gene 5241) [2] = biological target: PGR (gene 5241) (UniProt P06401); assay: TOX21_PR_BLA_Followup_Antagonist_ratio: Tox21 HEK293 Progesterone Receptor (PR) Antagonism Beta-lactamase Follow-Up Assay, Ratio (AID 2283934);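 also: PR-UAS-bla HEK293T cells stimulated with 1 nM R5020 agonist for 16 hr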
# PGR (gene 5241), sequence (P06401 whole entry, looked up): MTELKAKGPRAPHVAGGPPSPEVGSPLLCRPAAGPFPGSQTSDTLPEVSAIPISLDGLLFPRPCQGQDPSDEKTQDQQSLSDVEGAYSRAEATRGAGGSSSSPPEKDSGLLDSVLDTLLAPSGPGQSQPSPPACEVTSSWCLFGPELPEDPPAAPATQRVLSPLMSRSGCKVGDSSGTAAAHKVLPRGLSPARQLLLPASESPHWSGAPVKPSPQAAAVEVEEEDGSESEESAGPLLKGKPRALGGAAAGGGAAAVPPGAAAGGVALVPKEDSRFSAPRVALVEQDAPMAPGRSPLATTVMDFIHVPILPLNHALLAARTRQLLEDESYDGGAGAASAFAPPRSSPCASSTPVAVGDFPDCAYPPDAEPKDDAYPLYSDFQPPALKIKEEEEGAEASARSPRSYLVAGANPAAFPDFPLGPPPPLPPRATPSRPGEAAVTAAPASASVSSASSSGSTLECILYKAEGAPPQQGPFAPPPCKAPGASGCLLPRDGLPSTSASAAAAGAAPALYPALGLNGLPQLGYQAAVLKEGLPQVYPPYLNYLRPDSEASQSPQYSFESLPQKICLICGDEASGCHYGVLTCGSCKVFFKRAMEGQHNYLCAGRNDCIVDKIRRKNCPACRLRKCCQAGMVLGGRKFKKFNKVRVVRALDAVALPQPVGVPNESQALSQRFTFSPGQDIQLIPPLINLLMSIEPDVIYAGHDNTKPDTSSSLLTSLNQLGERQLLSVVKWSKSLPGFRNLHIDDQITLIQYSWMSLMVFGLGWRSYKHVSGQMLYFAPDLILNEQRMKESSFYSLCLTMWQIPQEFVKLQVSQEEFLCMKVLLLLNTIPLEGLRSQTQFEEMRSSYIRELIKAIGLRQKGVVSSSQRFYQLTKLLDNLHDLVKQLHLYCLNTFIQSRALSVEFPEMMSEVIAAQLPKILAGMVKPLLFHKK
# Method in brief: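 Antagonist mode used 1 nM R5020 (final) as agonist on a beta-lactamase reporter line in HEK293T cells. Activity was taken from the substrate cleavage ratio after 16 hr exposure.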
# [3] = TOX21_PR_BLA_Followup_Agonist_viability: Viability Assessment in the Tox21 HEK293 Progesterone Receptor (PR) Agonism Beta-lactamase Follow-Up Assay (AID 2283935);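 also: signal loss means lower viability so actives are cytotoxic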
# Method in brief: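 Multiplexed viability counter-screen: ATP-coupled luciferase signal measured after 30 min at room temperature, following 16 hr compound treatment of PR-UAS-bla HEK293T cells grown in charcoal-stripped serum.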
# [4] = TOX21_PR_BLA_Followup_Antagonist_viability: Viability Assessment in the Tox21 HEK293 Progesterone Receptor (PR) Antagonism Beta-lactamase Follow-Up Assay (AID 2283936);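 also: hits lower the luminescence signal meaning cytotoxicity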
# Method in brief: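 PR-UAS-bla HEK293T cells (3,000/well, 2% charcoal-stripped FBS) given compound plus R5020 agonist, 16 h at 37C. CellTiter-Glo added after bla read, 30 min at room temperature; luminescence loss indicates cytotoxicity.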
# PGR (gene 5241) [5] = biological target: PGR (gene 5241) (UniProt P06401); assay: TOX21_PR_LUC_Followup_Antagonist: Tox21 HEK293 Progesterone Receptor (PR) Antagonism Luciferase Follow-Up Assay (AID 2283938);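 also: curve fitted upward as signal gain over DMSO baseline despite antagonist label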
# Method in brief: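 Luciferase reporter in HEK293-PR-A-luc cells: 16 h compound treatment at 37C, ONE-Glo luminescence detection, DMSO as negative control and baseline.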
# [6] = TOX21_PR_LUC_Followup_Agonist_viability: Viability Assessment in the Tox21 HEK293 Progesterone Receptor (PR) Agonism Luciferase Follow-Up Assay (AID 2283941);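 also: loss of signal means cytotoxicity so actives lower viability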
# Method in brief: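 Luminescent ATP quantitation (CellTiter-Glo) serves as the read-out; a drop flags cytotoxic compounds. Cells are HEK293-PR-A-luc grown in 10% charcoal-stripped FBS, plated 3,000/well, and exposed to compound for 16 h.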
# [7] = TOX21_PR_LUC_Followup_Antagonist_viability: Viability Assessment in the Tox21 HEK293 Progesterone Receptor (PR) Antagonism Luciferase Follow-Up Assay (AID 2283940)
# Method in brief: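 Cellular ATP, measured with luciferase-coupled CellTiter-Glo, served as the viability endpoint after HEK293-PR-A-luc cells were exposed to test compounds for 16 h at 37C.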
# [8] = CEETOX_H295R_ESTRONE_noMTC: CeeTox H295R High-throughput Steroidogenesis Assay for Estrone, maximum tolerated concentration (MTC) filtered results only (AID 2283921; active = hit-call score of the fitted dose curve at least 0.9, where 1 is the maximum; inactive = score below 0.9); settings: actives raise or lower the signal
# Method: CEETOX_H295R is a cell-based, multiplexed-readout assay that uses H295R, a human adrenal gland cell line, with measurements taken at 48 hours after chemical dosing in a 96-well plate.CEETOX_H295R_ESTRONE_noMTC is one of 12 assay component(s) measured or calculated from the CEETOX_H295R assay (11 hormones and 1 viability assay). It is designed to make measurements of hormone induction, a form of inducible reporter, as detected with absorbance signals by HPLC-MS-MS technology. The concentrations for these components have not been pre-filtered for the maximum tolerated concentration (MTC) based on the MTT assay (_noMTC).Data from the assay component CEETOX_H295R_ESTRONE_noMTC was analyzed into 1 assay endpoint. This assay endpoint, CEETOX_H295R_ESTRONE_noMTC, was analyzed with bidirectional fitting relative to DMSO as the negative control and baseline of activity. […]
# Cell culture and media preparation procedures were conducted in accordance with OECD Test No. 456 guidelines, with minor modifications. […] For steroid quantification, media samples were shipped to OpAns, LLC (Durham, NC) on dry ice, and samples were thawed to room temperature prior to liquid-liquid extraction. […] Steroid hormones were separated by HPLC, eluted using a reverse phase C18 gradient with electrospray positive ionization, followed by quantification by tandem mass spectrometry (MS/MS). […]
# [9] = biological target: Thyroid hormone receptor alpha (Rattus norvegicus) + Thyroid hormone receptor beta (Rattus norvegicus) (UniProt P18113+P63059); assay: TOX21_TR_LUC_GH3_Antagonist_Followup: Tox21 GH3 Thyroid Hormone Receptor Antagonism Luciferase Follow-Up Assay (AID 2283942)
# Method in brief: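 Antagonist mode: GH3 cells seeded 1,500/well, compounds at 15 concentrations (92 uM to 5nM final) plus T3 at 1.0 nM final, 24 h at 37C. Luciferase read with ONE-Glo after 30 min at room temperature.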
# THRA (gene 7067) = THRA (gene 7067) (UniProt P10827); assay: TOX21_TRA_COA_Antagonist_Followup_ratio: Tox21 Thyroid Hormone Receptor alpha Antagonism through Coactivator Recruitment Follow-Up Assay, Ratio (AID 2283953)
# THRA (gene 7067), sequence (P10827 whole entry, looked up, the tested form may be a part): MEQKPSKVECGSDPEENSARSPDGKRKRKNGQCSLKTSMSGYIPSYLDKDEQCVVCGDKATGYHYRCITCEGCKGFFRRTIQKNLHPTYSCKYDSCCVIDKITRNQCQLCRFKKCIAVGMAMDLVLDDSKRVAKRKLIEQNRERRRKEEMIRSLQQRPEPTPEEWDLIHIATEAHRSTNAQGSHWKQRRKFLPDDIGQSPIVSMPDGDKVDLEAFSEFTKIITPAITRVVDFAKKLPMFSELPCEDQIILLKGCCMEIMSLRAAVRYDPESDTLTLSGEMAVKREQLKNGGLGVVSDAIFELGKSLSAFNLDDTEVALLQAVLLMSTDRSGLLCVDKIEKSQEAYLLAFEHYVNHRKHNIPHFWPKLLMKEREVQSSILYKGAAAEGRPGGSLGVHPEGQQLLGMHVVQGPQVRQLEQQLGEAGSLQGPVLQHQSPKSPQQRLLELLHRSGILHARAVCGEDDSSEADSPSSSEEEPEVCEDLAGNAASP
# Method in brief: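 This follow-up to the GH3 luciferase screen checks specificity in a cell-free format. It measures SRC-2 coactivator peptide binding to TRα LBD by TR-FRET and scores loss of ratio signal relative to DMSO.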
smiles,measurement,setting,value
CCS(=O)(=O)c1cccnc1S(=O)(=O)NC(=O)Nc1nc(OC)cc(OC)n1,AC50,[1],16.7 µM (active)
ClC1C(Cl)C(Cl)C(Cl)C(Cl)C1Cl (configuration not stated),outcome,PGR (gene 5241) [2],inactive
same,outcome,[3],inactive
same,outcome,[4],inactive
same,outcome,PGR (gene 5241) [5],inactive
same,outcome,[6],inactive
COP(=S)(OC)Oc1ccc([N+](=O)[O-])cc1,AC50,PGR (gene 5241) [2],38.4 µM (active)
same,outcome,[3],inactive
same,outcome,[4],inactive
same,AC50,PGR (gene 5241) [5],33.5 µM (active)
same,outcome,[7],inactive
same,outcome,[6],inactive
O=C(Nc1ccccc1)Nc1cnns1,AC50,[1],34.7 µM (active)
same,outcome,[8],inactive
CC1(c2ccc(Oc3ccccc3)cc2)OC(=O)N(Nc2ccccc2)C1=O (configuration not stated),AC50,[9],25.7 µM (active)
same,outcome,THRA (gene 7067),inactive
CCCN(CCOc1c(Cl)cc(Cl)cc1Cl)C(=O)n1ccnc1,AC50,PGR (gene 5241) [2],32.3 µM (active)
same,outcome,[3],inactive
same,outcome,[4],inactive
same,AC50,PGR (gene 5241) [5],57.9 µM (active)
same,outcome,[7],inactive
same,outcome,[6],inactive
